This passage reports growth results from PubChem BioAssay (NCI).

Test systems include UACC-62 melanoma; U251 CNS; SK-MEL-5 melanoma; SNB-75 CNS; HCT-15 colon; SNB-19 CNS; PC-3 prostate; LOX IMVI melanoma; SK-MEL-28 melanoma; HT29 colon.
Holding throughout (experiment): NCI-60 one-dose screen, 48 h (100 = growth as untreated, 0 = no growth, -100 = all killed)
Conditions in all cases: 10 µM unless noted

Where “and” joins values, the source holds several entries; their conditions need not be identical. Equal entries are not always repeated. This is part of a sample that, as a whole, favours compounds with a hit. Of some 83,000 tested, about 20% had one in any assay.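 Method: cells in 96-well plates; compound added at one concentration; 48 h incubation; percent growth measured; values under 10 scored active.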 Calls of active or inactive are those of the source.

Regarding `NC1=NN(c2ccccc2)C2(c3ccncc3C(=O)O)C1C(N)=NN2c1ccccc1` (stereo unspecified), the growth in the assay with UACC-62 melanoma is 67.3% [100 µM] (inactive) and 18.3% [100 µM] (inactive).

As to `N#Cc1cnn2c1n[n+]([O-])c1ccc(Cl)cc12`, the growth with UACC-62 melanoma was -91.7% [100 µM] (active) and -100% [100 µM] (active).

As for `Cc1cc[n+](CCc2ccccc2)cc1`, the results for the growth in the assay with U251 CNS and in the assay on SK-MEL-5 melanoma were 97.2% (inactive) and 92.7% (inactive), respectively.

As to `N#C/C(=C\c1ccccc1)C(=O)Nc1nnc(-c2ccccc2)o1`, the growth in the assay on UACC-62 melanoma is 36.9% [100 µM] (inactive) and -78.4% [100 µM] (active).

As to `Cc1cc(N2CCCC2)c([N+](=O)[O-])cc1[N+](=O)[O-]`, the growth in the assay on UACC-62 melanoma was 64.5% [100 µM] (inactive) and 32.1% [100 µM] (inactive).

Turning to `Cc1cc(-c2nc3ccccc3s2)ccc1N`, the growth in the assay with UACC-62 melanoma was 46.1% [100 µM] (inactive) and 40.6% [100 µM] (inactive).

Consider `CC(=O)OCC1=C(C)C[C@H]([C@@H](COC(C)=O)C2CCC3C4C[C@H]5O[C@]56CC=CC(=O)[C@]6(C)C4CC[C@@]32C)OC1=O` (stereo partly specified), for which, in the assay with UACC-62 melanoma, the growth is -91% [50 µM] (active) and -99.6% [50 µM] (active).

On to `C=C1C(=O)OC2C1CC(O)/C(C)=C\CCC1(C)OC21` (stereo unspecified), for which the growth with UACC-62 melanoma was 68.9% [100 µM] (inactive) and -86% [100 µM] (active).

Regarding `CC1=CCC2C3(C)CCC2(C(C)C)C1C3` (stereo unspecified) (tested in a mixture with another compound), the growth with UACC-62 melanoma is 17.4% [100 µM] (inactive) and 0.443% [100 µM] (active).

As to `CC(=O)c1cc2c(s1)C(=O)c1sccc1C2=O`, the growth in the assay with UACC-62 melanoma was -45.9% [100 µM] (active) and -100% [100 µM] (active).

Take `C=C1C(=O)OC2/C=C(/C)C3(O)OC(C)(CC(OC(=O)C(C)C)C12)CC3OC(C)=O` (stereo unspecified): the growth in the assay with UACC-62 melanoma was -93% [100 µM] (active).

As for `C#CCn1c2c(c3ccccc3c1=O)C(=O)c1ccccc1-2`, the growth in the assay on UACC-62 melanoma is 16% [100 µM] (inactive) and -100% [100 µM] (active).

For `C1CCC([PH+](C2CCCCC2)C2CCCCC2[PH+](C2CCCCC2)C2CCCCC2)CC1.[Au].[CH-]1CCCCC1CC1CCCC[N-]1` (stereo unspecified), in the assay with SNB-75 CNS, the growth was 19.8% (inactive).

`N#CC12COC3(CCCCC3C1(C#N)C#N)OC2=N` (stereo unspecified): the growth in the assay on UACC-62 melanoma is -38.9% [100 µM] (active).

With `O=C1N(c2ccccc2)N=C2c3ccncc3C3=NN(c4ccccc4)C(=O)C123` (stereo unspecified), the growth with UACC-62 melanoma was 59.9% [100 µM] (inactive) and 10.7% [100 µM] (inactive).

On to `O=c1c(-c2ccc3c(c2)OCO3)coc2c3c(ccc12)OCO3`, for which the growth in the assay with UACC-62 melanoma is 49.2% [100 µM] (inactive) and -100% [100 µM] (active).

As to `NNC1=N/C(=C\c2ccco2)C(Cl)=N1`, the growth in the assay on UACC-62 melanoma was 10.8% [100 µM] (inactive) and -100% [100 µM] (active).

In the case of `Oc1ccc(/C=C/c2cc(O)cc3c2C(c2cc(O)cc(O)c2)C(c2ccc(O)c(O)c2)O3)cc1` (stereo unspecified), the growth in the assay on UACC-62 melanoma is -57.3% [100 µM] (active) and -23.7% [100 µM] (active).

As to `CC(=O)c1cc(C)c(OC(=O)c2ccccc2)c(C)c1`, the growth in the assay on HCT-15 colon was 92.2% (inactive); with SNB-19 CNS, 103% (inactive); with PC-3 prostate, 89.9% (inactive); in the assay on SK-MEL-5 melanoma, 88.9% (inactive); in the assay on UACC-62 melanoma it was 90.7% (inactive); in the assay on LOX IMVI melanoma it was 90.2% (inactive). In addition, the growth in the assay on SK-MEL-28 melanoma was 117% (inactive).

In the case of `C=CCCCCCCCCC(=O)[O-].C=CCCCCCCCCC(=O)[O-].[Zn+2]`, the growth in the assay with SNB-19 CNS is 100% (inactive).

In the case of `Oc1ccc2ccccc2c1C1NN=C(c2ccccc2)S1` (stereo unspecified), the growth in the assay with HT29 colon is 37.8% (inactive); in the assay on SNB-75 CNS, 41.8% (inactive); in the assay with SNB-19 CNS, 23.6% (inactive); in the assay with U251 CNS it was 19.4% (inactive); in the assay on PC-3 prostate, 27.7% (inactive); with SK-MEL-5 melanoma, 11.6% (inactive). For the same compound, the results for the growth in the assay on LOX IMVI melanoma and with SK-MEL-28 melanoma were 13.8% (inactive) and 23% (inactive), respectively.

Consider `Nc1cc2c3c(cccc3c1)C(=O)N(c1ccc(OCCN3CCCCC3)cc1)C2=O`, for which, in the assay with UACC-62 melanoma, the growth is -67.3% [100 µM] (active) and -100% [100 µM] (active).
